{
  "source": "the supplement of paper PMC11577813",
  "about": "“Eurasian spruce bark beetle detects lanierone using a highly expressed specialist odorant receptor, present in several functional sensillum types” (BMC Biology, 2024)",
  "tested_on": "lanierone-responsive B-neuron OSN class (ItypOR36)",
  "experiment": "net action potential response of lanierone B-neuron (blank-subtracted) (spikes/s (Hz)); higher = stronger excitation",
  "settings": "10 µg on filter paper, neuron: B neuron (small spike amplitude)",
  "protocol": "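Single sensillum recordings from antennal olfactory sensilla of live adult Ips typographus. Each compound was 10 µg in paraffin oil, delivered as a 0.5 s puff. Net response = spikes in the first 0.5 s of response minus the 0.5 s pre-stimulus count, doubled to give Hz, with blank response subtracted. Values are for the small-spike lanierone-responsive B-neuron (putatively expressing ItypOR36), recorded in sensilla co-housing the A-neuron class; N = 1-4, averaged.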",
  "key": {"[1]": {"settings": "co-localized A-neuron class: (4S)-cis-verbenol"}, "[2]": {"settings": "co-localized A-neuron class: (5S,7S)-trans-conophthorin"}, "[3]": {"settings": "co-localized A-neuron class: (+)-isopinocamphone"}, "[4]": {"settings": "co-localized A-neuron class: (+)-trans-4-thujanol"}, "[5]": {"settings": "co-localized A-neuron class: ipsdienol"}, "[6]": {"settings": "co-localized A-neuron class: myrcene"}, "[7]": {"settings": "co-localized A-neuron class: p-cymene"}},
  "note": "± gives the standard deviation of the averaged measurements.",
  "data": [
    {"molecule": "Cc1ccccc1", "note": "[Toluene]", "values": [
      {"measurement": "net action potential response", "setting": "[1]", "result": "2 ± 4"},
      {"measurement": "net action potential response", "setting": "[2]", "result": "-1 ± 5"},
      {"measurement": "net action potential response", "setting": "[3]", "result": -4},
      {"measurement": "net action potential response", "setting": "[4]", "result": "1 ± 1.1"},
      {"measurement": "net action potential response", "setting": "[5]", "result": "-2 ± 3.5"},
      {"measurement": "net action potential response", "setting": "[6]", "result": 0},
      {"measurement": "net action potential response", "setting": "[7]", "result": 0}
    ]},
    {"molecule": "O=Cc1ccccc1", "note": "[Benzaldehyde]", "values": [
      {"measurement": "net action potential response", "setting": "[1]", "result": "0 ± 3.5"},
      {"measurement": "net action potential response", "setting": "[2]", "result": "0.667 ± 1.1"},
      {"measurement": "net action potential response", "setting": "[3]", "result": "-2.67 ± 3.1"},
      {"measurement": "net action potential response", "setting": "[4]", "result": "-2.5 ± 10"},
      {"measurement": "net action potential response", "setting": "[5]", "result": "2 ± 7.2"},
      {"measurement": "net action potential response", "setting": "[6]", "result": -6},
      {"measurement": "net action potential response", "setting": "[7]", "result": 0}
    ]},
    {"molecule": "C=CCc1ccc(OC)cc1", "note": "[Estragole]", "values": [
      {"measurement": "net action potential response", "setting": "[1]", "result": "1.33 ± 7.6"},
      {"measurement": "net action potential response", "setting": "[2]", "result": "0 ± 7.8"},
      {"measurement": "net action potential response", "setting": "[3]", "result": "0 ± 2"},
      {"measurement": "net action potential response", "setting": "[4]", "result": "0 ± 4.3"},
      {"measurement": "net action potential response", "setting": "[5]", "result": "4 ± 5.3"},
      {"measurement": "net action potential response", "setting": "[6]", "result": -8},
      {"measurement": "net action potential response", "setting": "[7]", "result": "-2.67 ± 1.1"}
    ]}
  ]
}
